Experimental data reported in PubChem BioAssay (Tox21).
Where “and” joins values, the source holds several entries; their conditions need not be identical. Identical values can stand only once. Records with an inconclusive call do not appear. Where a call stands in place of a potency, no number is given. Where a structure was tested more than once in an assay, its records may differ in their call. Calls of active or inactive are those of the source. Unless noted, the call rests on the fitted dose curve; in most records, active means well fitted curve in the direction sought with a large enough effect in the repeat runs; inconclusive means weak or mixed curves; inactive means no such curve, though single readings can be large; an effect the other way counts as inactive or inconclusive.

Assays:
[1] = qHTS assay to identify small molecule antagonists of the glucocorticoid receptor (GR) signaling pathway - cell viability counter screen (AID 720693); further: nearly all actives have a fitted effect of over 55% in size; further: potency means the concentration at half of the fitted maximal effect
[2] = qHTS assay for identifying genotoxic compounds that show differential cytotoxicity against isogenic chicken DT40 cell lines with known DNA damage response pathways - Rev3 mutant cell line (AID 743014); further: nearly all actives have a fitted effect of over 55% in size; further: potency means the concentration at half of the fitted maximal effect
[3] = qHTS assay for identifying genotoxic compounds that show differential cytotoxicity against isogenic chicken DT40 cell lines with known DNA damage response pathways - Rad54/Ku70 mutant cell line (AID 743015); further: nearly all actives have a fitted effect of over 60% in size; further: potency means the concentration at half of the fitted maximal effect
[4] = qHTS assay to identify small molecule antagonists of the androgen receptor (AR) signaling pathway - cell viability counter screen (AID 743033; further: nearly all actives have a fitted effect of over 45% in size; further: potency means the concentration at half of the fitted maximal effect)
[5] = qHTS assay to identify small molecule antagonists of the androgen receptor (AR) signaling pathway using the MDA cell line - cell viability counter screen (AID 743041; further: nearly all actives have a fitted effect of over 45% in size)
Procedure, shortened: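 Using the breast carcinoma line MDA-kb2 AR-luc, test chemicals were co-incubated with R1881 for 16 h; CellTiter-Fluor reagent, added at 15.5 h, provided a fluorescence measure of live cells.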

[6] = molecular target: Androgen receptor (Homo sapiens) (UniProt P10275); assay: qHTS assay to identify small molecule agonists of the androgen receptor (AR) signaling pathway (AID 743036; active means well fitted activation curve with a large enough effect in the signal ratio in the repeat runs, with a control signal flat, not every such curve was filed as active; the % refers to the signal ratio; further: potency means the concentration at half of the fitted maximal effect)
Androgen receptor (Homo sapiens), sequence (P10275 whole entry, looked up): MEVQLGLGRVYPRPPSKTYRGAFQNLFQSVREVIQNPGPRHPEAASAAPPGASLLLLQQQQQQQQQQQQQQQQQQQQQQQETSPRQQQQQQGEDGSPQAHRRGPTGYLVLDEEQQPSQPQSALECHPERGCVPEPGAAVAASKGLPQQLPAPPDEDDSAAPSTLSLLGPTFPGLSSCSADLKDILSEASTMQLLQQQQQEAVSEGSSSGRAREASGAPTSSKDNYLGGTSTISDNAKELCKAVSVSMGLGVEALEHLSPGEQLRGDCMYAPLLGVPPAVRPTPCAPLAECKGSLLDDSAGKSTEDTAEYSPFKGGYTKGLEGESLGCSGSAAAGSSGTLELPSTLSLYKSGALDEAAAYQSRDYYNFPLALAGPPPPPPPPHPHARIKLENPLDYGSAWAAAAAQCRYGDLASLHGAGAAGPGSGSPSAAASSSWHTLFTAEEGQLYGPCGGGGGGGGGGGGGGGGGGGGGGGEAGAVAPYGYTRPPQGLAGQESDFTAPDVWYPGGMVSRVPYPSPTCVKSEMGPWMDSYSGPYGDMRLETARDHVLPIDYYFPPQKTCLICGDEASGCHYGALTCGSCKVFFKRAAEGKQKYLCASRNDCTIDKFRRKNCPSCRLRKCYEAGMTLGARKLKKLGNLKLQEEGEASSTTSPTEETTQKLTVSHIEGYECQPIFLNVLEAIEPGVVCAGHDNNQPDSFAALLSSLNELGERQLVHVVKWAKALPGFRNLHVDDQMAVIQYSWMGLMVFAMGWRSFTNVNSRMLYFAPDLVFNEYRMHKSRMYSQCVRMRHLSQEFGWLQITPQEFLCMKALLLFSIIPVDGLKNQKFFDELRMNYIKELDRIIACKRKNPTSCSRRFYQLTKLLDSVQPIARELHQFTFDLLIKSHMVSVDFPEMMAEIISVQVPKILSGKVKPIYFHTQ
Procedure, shortened: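 AR-UAS-bla HEK293 cells, plated 4 h before dosing, were treated with compound for 16 h at 37C. beta-Lactamase reporter read after 2 h with LiveBLAzer B/G FRET substrate at room temperature.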

[7] = molecular target: Androgen receptor (Homo sapiens) (UniProt P10275); assay: qHTS assay to identify small molecule agonists of the androgen receptor (AR) signaling pathway using the MDA cell line (AID 743040; further: nearly all actives have a fitted effect of over 20% in size); conditions: MDA-kb2 AR-luc cells, MMTV luciferase, 16 h; activity change: at 70.3 µM (top of the series), stronger effect = higher value
Procedure, shortened: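 Stable MMTV-luciferase reporter in MDA-kb2 cells; note the promoter carries GR as well as AR response elements. 16 h compound treatment, 37C, 0% CO2; ONE-Glo luminescence endpoint.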

[8] = molecular target: Androgen receptor (Homo sapiens) (UniProt P10275); assay: qHTS assay to identify small molecule antagonists of the androgen receptor (AR) signaling pathway using the MDA cell line (AID 743042; further: nearly all actives have a fitted effect of over 55% in size)
Procedure, shortened: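 Antagonist mode: compounds plus R1881 agonist added to MDA-kb2 AR-luc cells, incubated 16 h at 37C. Luciferase reporter luminescence quantified, with multiplexed CellTiter-Fluor readout for cell viability.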

[9] = molecular target: Androgen receptor (Homo sapiens) (UniProt P10275); assay: qHTS assay to identify small molecule antagonists of the androgen receptor (AR) signaling pathway (AID 743035; active means well fitted inhibition curve with a large enough effect in the signal ratio in the repeat runs, not every such curve was filed as active; the % refers to the signal ratio)
Procedure, shortened: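 Reporter HEK293 cells were exposed to compounds and R1881 overnight (16 h, 37C); beta-lactamase activity was then quantified by FRET fluorescence.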

Compound | Potency [1] | Potency [2] | Potency [3] | Potency [4] | Potency [5] | Potency [6] | Potency [7] | Potency [8] | Potency [9] | activity change [7]
CCC(C)Cl (centres undefined) | inactive | inactive | inactive | inactive | inactive |  |  |  |  | 
C[C@H](N)[C@H](O)c1ccc(O)c(O)c1 | inactive | 11.9 µM (active) | 16.8 µM (active) | inactive | inactive |  |  |  |  | 
CCOP(=O)(O)C(N)=O | inactive | inactive | inactive | inactive |  |  |  |  |  | 
NP(N)(=O)NC(=O)c1ccc(F)cc1 | inactive | inactive | inactive | inactive |  | inactive | inactive | inactive |  | 
CC(C)(C)NCC(O)c1ccccc1Cl (centres undefined) | inactive | inactive | inactive | inactive | inactive |  |  |  |  | 
O=C(O)C(Cl)(Cl)Br | inactive | inactive | inactive | inactive | inactive |  |  |  |  | 
C=CCOC(=O)C(C)(C)OC(=O)c1cc(-n2c(=O)cc(C(F)(F)F)n(C)c2=O)ccc1Cl | inactive | 30 µM (active) | 60 µM (active) |  |  |  |  |  |  | 
CCOP(=S)(S)OCC | inactive | inactive | inactive | inactive |  |  | inactive | inactive | inactive | 
C=C(Cl)Cl | inactive | inactive | inactive | inactive | inactive | inactive | inactive | inactive | inactive | 
O=C(O)c1cc(Cl)ccc1Cl | inactive | inactive | inactive | inactive | inactive |  |  |  |  | 
CCCN(CCC)C(=O)Cc1c(-c2ccc(Cl)cc2)nc2ccc(Cl)cn12 | inactive | inactive | inactive | inactive | inactive |  |  |  |  | 
CCC(C)(C)O | inactive | inactive | inactive | inactive |  |  |  |  |  | 
CCOP(=S)(OCC)SCSc1cc(Cl)ccc1Cl | inactive | inactive | inactive | inactive | inactive |  |  |  |  | 
N#CC(C#N)=Cc1ccc(O)c(O)c1 | inactive | 26.6 µM (active) | 26.6 µM (active) | inactive |  |  | inactive | inactive |  | 
CCCCCBr | inactive | inactive | inactive | inactive | inactive | inactive | inactive | inactive | inactive | 
Cc1ccc2c(C)cccc2c1 | inactive | inactive | inactive | inactive | inactive |  |  |  |  | 
CCCCCCCCP(=O)(O)O | inactive | inactive | inactive | inactive |  |  |  |  |  | 
CC(C)(C#N)C(C)(C)C#N | inactive | inactive | inactive | inactive | inactive |  |  |  |  | 
CCOC(=O)c1cn2nc(OP(=S)(OCC)OCC)cc2nc1C | inactive | 48.6 µM (active) | 38.6 µM (active) |  |  |  |  |  |  | 
C[C@]12C=CC3=C4CCC(=O)C=C4CC[C@H]3[C@@H]1CC[C@@H]2O | 24.4 µM (active) | 68.1 µM (active) | 60.7 µM (active) | inactive | inactive | 0.0027 µM (active) |  | inactive |  | 189% (active)
C=CCc1ccccc1O | inactive | inactive | inactive | inactive |  |  |  |  |  | 
COCc1cnc(C2=NC(C)(C(C)C)C(=O)N2)c(C(=O)O)c1 (centres undefined) | inactive | inactive | inactive | inactive |  | inactive | inactive | inactive | inactive | 
CC(C)c1ccc(OP(=O)(Oc2ccc(C(C)C)cc2)Oc2ccc(C(C)C)cc2)cc1 | inactive | 61.6 µM (active) and 27.3 µM (active) | 69.1 µM (active) and 54.5 µM (active) and 21.7 µM (active) | inactive |  |  |  |  |  | 
C=CC(=O)OCC | inactive | inactive | inactive | inactive |  |  |  |  |  | 
CC1(C)[C@H](C(=O)O[C@H](C#N)c2cccc(Oc3ccccc3)c2)[C@@H]1C=C(Br)Br | inactive | inactive and 48.6 µM (active) | inactive and 43.3 µM (active) | inactive | inactive | inactive | inactive | inactive | inactive | 
OCC1CO1 (centres undefined) | inactive | inactive | inactive | inactive |  |  |  |  |  | 
Nc1c(Br)cc(Br)c2c1C(=O)c1ccccc1C2=O | inactive | inactive | inactive | inactive | inactive | inactive | inactive | inactive |  | 
FC(Cl)(Cl)C(F)(Cl)Cl | inactive | inactive | inactive | inactive | inactive |  |  |  |  | 
CCCCCCCCCCCC[N+](C)(C)CCOc1ccccc1 | 17.4 µM (active) | 2.37 µM (active) and 3.86 µM (active) | 2.66 µM (active) and 6.11 µM (active) | 23.9 µM (active) and 15.5 µM (active) |  |  |  |  |  | 
C[C@H]1O[C@H](OC2[C@@H](O)[C@@H](O)C(O)[C@H](O)[C@H]2O)[C@@H](N)C[C@@H]1N=C(N)C(=O)O (some centres undefined) | inactive | inactive | inactive | inactive | inactive |  |  |  |  | 
